{"source": "PubChem BioAssay AID504725", "about": "(Broad Institute, 2011)", "note": "Entries with a potency or affinity are not part of this list. Calls of active or inactive are those of the source. The rule behind the calls is not given here."}
{"target": "KSHV LANA C-terminal domain (residues 932-1162) binding to LBS DNA (UniProt O40947)", "experiment": "KSHV LANA DNA-binding disruption – biochemical, fluorescence polarization, cherry-picked samples, dose response (AID 504725)", "conditions": "MBP-C-LANA / FAM-LBS DNA fluorescence polarization; series mostly up to 35 µM"}
{"smiles": "CCCCc1ccc(C(=O)O)nc1", "outcome": "inactive"}
{"smiles": "O=c1[nH]c(=O)n(C2CCCCC2)c(O)c1C=Nc1ccc(N2CCOCC2)cc1", "outcome": "inactive"}
{"smiles": "CC(OC(=O)c1cn(C)c2ccccc12)C(=O)N1CCCC1", "note": "(stereo not drawn)", "outcome": "inactive"}
{"smiles": "O=c1c2ccccc2nc(/C=C\\c2ccccc2[N+](=O)[O-])n1-c1ccccc1O", "outcome": "inactive"}
{"smiles": "CC(C)CC(=O)Nc1ccc(S(=O)(=O)N2CC3CC(C2)c2cccc(=O)n2C3)cc1", "note": "(stereo not drawn)", "outcome": "inactive"}
{"smiles": "Cc1cc(=O)oc2cc(OCC(=O)N3CCN(Cc4ccc5c(c4)OCO5)CC3)ccc12", "outcome": "inactive"}
{"smiles": "CCOC(=O)c1c(/N=C/c2c(O)n(-c3cccc(C)c3)c(=O)[nH]c2=O)sc2c1CCCC2", "outcome": "inactive"}
{"smiles": "CC(Cc1ccccc1)NC(=O)NC(C)Cc1ccccc1", "note": "(stereo not drawn)", "outcome": "inactive"}
{"smiles": "CN(C)C1C(=O)C(C(N)=O)=C(O)C2(O)C(=O)C3=C(O)c4c(O)cccc4C(C)(O)C3C(O)C12", "note": "(stereo not drawn)", "outcome": "inactive"}
{"smiles": "COCCNC(=O)Cn1cc(/C=C2\\C(=O)NC(=O)N(c3cccc(C)c3C)C2=O)c2ccccc21", "outcome": "inactive"}
{"smiles": "Cc1cc(OCC(=O)OC(C)(C)C)c2c3c(c(=O)oc2c1)CCC3", "outcome": "inactive"}
{"smiles": "CCn1c(O)c(N=Nc2cccc(S(=O)(=O)N3CCOCC3)c2)c(=O)n(CC)c1=S", "outcome": "inactive"}
{"smiles": "COC(=O)C1=C(c2ccc(OC(F)(F)F)cc2)C[C@@H]2CC[C@H]1N2C(=O)NC1CCCCC1", "outcome": "inactive"}
